High-throughput results as filed in PubChem BioAssay.
This is a sample that favours compounds with a hit; in the whole collection about 5.2% have one here.
TSHR agonist – qHTS Assay for Agonists of the Thyroid Stimulating Hormone Receptor. Thyrotropin receptor (Homo sapiens), P16473. HEK293-CNG-TSHR cells (CNG channel as cAMP sensor), membrane potential dye, cAMP. Potency, µM (doses to about 57.1 µM), inactives show at the highest dose activation, actives largely listed as activators. hit rate 0.48% among 73,000. AID 926, 2007; active = well fitted activation curve with a large enough effect in the main read-out, with a control signal flat, not every such curve was filed as active; inconclusive = small, poorly fitted or top-dose-only effect, or a change in a side signal; inactive = no such curve, though single readings can be large or run the other way; % of control where 0% means no effect;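 also: the control signal comes from parental cells without the receptor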
Target sequence (P16473 whole entry, looked up): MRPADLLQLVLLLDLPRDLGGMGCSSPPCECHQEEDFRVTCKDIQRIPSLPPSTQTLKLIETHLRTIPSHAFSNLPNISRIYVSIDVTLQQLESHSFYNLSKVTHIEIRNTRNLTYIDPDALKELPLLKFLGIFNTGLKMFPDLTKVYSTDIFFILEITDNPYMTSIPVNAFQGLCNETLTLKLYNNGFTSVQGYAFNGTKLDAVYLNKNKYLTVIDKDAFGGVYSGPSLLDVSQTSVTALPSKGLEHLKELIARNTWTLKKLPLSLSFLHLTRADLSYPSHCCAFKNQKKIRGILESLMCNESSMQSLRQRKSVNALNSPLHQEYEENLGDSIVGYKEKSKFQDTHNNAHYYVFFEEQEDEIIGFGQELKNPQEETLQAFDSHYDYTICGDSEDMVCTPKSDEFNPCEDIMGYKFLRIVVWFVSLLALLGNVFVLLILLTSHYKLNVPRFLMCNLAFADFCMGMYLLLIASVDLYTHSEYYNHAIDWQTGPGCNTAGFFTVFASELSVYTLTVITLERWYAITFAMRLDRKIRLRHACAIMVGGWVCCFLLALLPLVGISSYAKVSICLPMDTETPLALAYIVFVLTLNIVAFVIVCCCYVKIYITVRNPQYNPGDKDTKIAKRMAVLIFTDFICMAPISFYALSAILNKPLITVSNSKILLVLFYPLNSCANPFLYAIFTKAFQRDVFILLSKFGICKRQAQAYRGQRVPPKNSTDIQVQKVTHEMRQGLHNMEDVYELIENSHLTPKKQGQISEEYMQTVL
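cAMP rise detected as CNG-channel membrane depolarization by fluorescent dye (emission 590 nm), 30 min after compound, following 60 min dye loading containing 100 uM RO 20-1724 at room temperature. Cells: TSHR/CNG HEK 293, with parental CNG HEK 293 as control.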
HEK293 cAMP ctrl – qHTS Assay for Agonists of the Thyroid Stimulating Hormone Receptor: Activators of Intracellular cAMP Concentrations in Parental HEK 293 | parental HEK293 CNG cAMP sensor, membrane potential fluorescence | Potency, µM (series often up to 57.1 µM), for the others: top-dose activation, most hits filed as activators | hit rate 2.5% among 73,000; also: % of control where 0% means no effect; nearly all actives have a fitted effect of over 55% in size
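Parental HEK 293 cells stably expressing a modified CNG channel (no TSHR) report cAMP rise as membrane depolarization. Membrane potential dye with 100 uM RO 20-1724 was loaded for 60 min at room temperature, then compound added for 30 min; fluorescence read at 590 nm.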
Luciferase inh – qHTS Assay for Inhibitors of Firefly Luciferase; Luciferin 4-monooxygenase (Photinus pyralis), P08659; purified firefly luciferase, luminescence, 8 min; Potency, µM (top dose mostly 57.1 µM), inactives show top-dose activity change, negative = inhibition, hits mostly inhibitors; hit rate 2.2% among 72,000; AID 411, 2009; also: % is scaled to controls: 0 for no effect and ±100 for the full control effect; nearly all actives have a fitted effect of over 40% in size
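Firefly luciferase (PKLight detection mix) with 10 uM ATP in pH 7.2 imidazole buffer (KCl, MgCl2, Tween 20, BSA). Compounds tested across a concentration series (qHTS). Luminescence read after 8 min at ambient temperature.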
PK Bst – Pyruvate Kinase | hit rate 1.2% among 51,000 | purified pyruvate kinase, luminescence ATP production; ribose 5-phosphate activator present at AC10 | Potency, µM; in the data active = potency below about 11 µM; inconclusive = mostly about 12 µM to 25 µM;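 the screen sought inhibitors and activators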;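 also: scaled between full activation by ribose 5 phosphate and full inhibition by luteolin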
* = called active by the depositor; i = inactive; u = inconclusive; x = no result given; [ ] = remark or other dose. Unless noted, calls follow the shape of the dose curve; as a rule, active = well fitted curve in the direction sought with a large enough effect; inconclusive = small, poorly fitted or top-dose-only effect, or another doubt; inactive = no such curve, though single readings can be large; an effect the other way counts as inactive or inconclusive. Potency is read from the fitted curve at half-maximal effect.

SMILES | TSHR agonist | HEK293 cAMP ctrl | Luciferase inh | PK Bst
O=C(COC(=O)CCC(=O)c1ccc2c(c1)OCCO2)NCc1ccc2c(c1)OCO2 | 7% | 22% | 25µM* | x
COc1ccc(C)cc1-n1nnnc1SCc1cn2ccsc2n1 | 4% | 2% | 3% | >57
O=C(c1ccco1)N1CCN(S(=O)(=O)c2ccc(Oc3ccccc3)cc2)CC1 | u | 20µM* | 1% | >57
Cc1cc2nc(-c3cccc(NC(=O)c4ccc(Br)o4)c3C)oc2cc1C | u | u | 7.9µM* | x
CCOC(=O)CSc1nc2c(sc(=S)n2Cc2ccco2)c(=O)n1-c1ccccc1 | u | 1.3µM* | 0% | >57
CCc1ccc(NC(=O)c2cccnc2)cc1 | -4% | -12% | -18% | >57
COc1ccc(CCn2nnnc2C(c2ccc(C)cc2)N2CCN(C)CC2)cc1OC (stereo unspecified) | 5% | 12% | -6% | >57
c1ncc(CC2CCNCC2)[nH]1 | 6% | 0% | 1% | x
O=C(c1ccccc1-c1nc(-c2ccc(F)cc2)no1)N1CCCC1 | 23% | 25% | 0% | x
CC1(C)CNC(=O)c2sc(N3CCCCC3)nc2C1 | u | 20µM* | 2µM* | >57
CCc1cccc(NC(=O)Nc2cccs2)c1 | -4%[11.4 µM] | -7% | 16µM* | x
Cc1cc(N2CCN(C/C=C/c3ccccc3)CC2)n2ncnc2n1 | u | u | 2% | >57
CCc1cc(=O)oc2cc(OCC(=O)OC)c(Cl)cc12 | 15% | -14% | 0% | x
COC(=O)[C@@]1(Cc2ccc(F)cc2)[C@H]2c3cc(C(=O)N(C)C)n(Cc4cc(F)c(F)c(F)c4)c3C[C@H]2CN1C(=O)c1ccccc1 | -8% | 27% | x | x
Cn1c(/C(C#N)=C(\O)COc2ccc3ccccc3c2)nc2ccccc21 | u | 16µM* | 8% | >57
COc1ccc(-c2noc(-c3ccccc3C(=O)NCc3ccco3)n2)cc1 | u | 16µM* | -23% | >57
CCOCCSC1=C(C#N)C(c2cccs2)C(C(C)=O)=C(C)N1 (stereo unspecified) | 26% | 7% | -3% | >57
FC(F)(F)c1cc(-c2ccco2)nc(-n2nc(C(F)(F)F)cc2C2CC2)n1 | u | u | 1% | >57
CSc1nc(N(CCO)CCO)c2sc3nc(-c4ccco4)c4c(c3c2n1)CCC4 | u | 25µM* | -1% | >57
CCCCOCCCNC(=O)Cc1cccs1 | u | 1.6µM* | 2% | x
Cc1nn(-c2ccccn2)c2nc(-c3cccs3)cc(C(=O)N3CCOCC3)c12 | 3.2µM* | 15% | -43% | 7.1*
CCOC(=O)c1c(C)[nH]c(C(=O)COC(=O)c2oc3ccc(OC)cc3c2C)c1C | 3% | 7% | 2% | >57
CCCC(=O)Nc1cnc(NC(=O)c2cccc(F)c2)cc1C | -7% | -9% | 25µM* | x
Cc1ccc(NC(=O)c2ccccc2O)cc1 | -4% | 9% | 5µM* | 6.3*
Cn1c(=O)c2[nH]c(/N=N\N3CCN(CCO)CC3)nc2n(C)c1=O | 14%[11.4 µM] | 3%[11.4 µM] | 3%[11.4 µM] | x
SMILES | TSHR agonist | HEK293 cAMP ctrl | Luciferase inh | PK Bst
O=C(c1ccco1)N1CCN(C(=O)c2oc(=O)c3ccccc3c2-c2ccccc2)CC1 | 19% | 5% | 1% | x
CNC(=O)[C@H](C)[C@@H]1C[C@@]1(C)[C@@H](NC(=O)OCc1ccccc1)c1ccccc1 | 16% | 12% | x | x
O=C(c1ccco1)N1CCN(S(=O)(=O)c2ccc(S(=O)(=O)NC3CC3)cc2)CC1 | 9% | 25% | -1% | >57
COC(=O)C1=C(NC(=O)c2cccc(OC)c2)CCS1 | u | u | 1% | >57
C=CCNc1nc(N)c(C(=O)Nc2cc(C)on2)s1 | -6% | -4% | 20µM* | x
COc1cccc(NC(=O)c2ccccc2-c2nc(-c3ccc(Cl)cc3)no2)c1 | u | u | -6% | >57
COc1ccc(CN(CCN(C)C)Cc2ccccc2)c(OC)c1 | u | 13µM* | 1% | >57
C=CCc1cc(OC)ccc1OCCON1C(=O)CCC1=O | -12% | 2% | 0% | >57
O=C(c1ccco1)n1c(=S)nc2ccccn21 | -8% | -1% | 5µM* | u
Cc1nnc(NC(=O)C2CCCO2)s1 (stereo unspecified) | 6% | -7% | 0% | >57
COc1ccc(-n2nc(C(=O)NCc3ccco3)c3c4ccccc4n(C)c3c2=O)cc1 | u | 10µM* | 2% | >57
CCOc1ccc(-c2nnc(N(CC)C(=O)C3CCC3)s2)cc1 | -2% | 14% | 16µM* | u
NC(=O)c1ccc(-c2nc(-c3ccc4c(c3)OCO4)c(-c3ccccn3)[nH]2)cc1 | -2% | -13% | 7.9µM* | x
CCCC(c1nnnn1C1CCCC1)N1CCN(C(=O)c2ccco2)CC1 (stereo unspecified) | u | 16µM* | 1% | >57
O=C(Nc1ccc(Oc2ccccc2)cc1)C1CCCO1 (stereo unspecified) | 3% | -11% | -9% | x
NC1=NC2(CCN(Cc3ccccc3)CC2)n2c(nc3ccccc32)N1 | 6% | 4% | -2% | 6.9*
COc1ccc2c(c1)C1(Nc3ccccc3-c3nc4ccccc4n31)C(=O)N2 (stereo unspecified) | u | u | -3% | >57
O=C(O)CC(c1ccccc1)n1cccc1 (stereo unspecified) | 3%[11.4 µM] | 8% | 1% | >57
O=C(C1CCN(S(=O)(=O)c2cccnc2)CC1)N1CCN(c2ccc(Cl)cc2)CC1 | 12% | 14% | 0% | >57
COc1ccc(-n2c(=O)c(-c3cccs3)nc3cnc(N4CCNCC4)nc32)cc1 | -12% | -20% | 0%[11.4 µM] | x
O=C(CCN1C(=O)c2ccccc2C1=O)NC1=NCCS1 | u | u | 2% | >57
CCOCC(=O)Nc1nnc(Cc2ccc(OC)c(OC)c2)s1 | -1% | 4% | 2% | >57
CCOC(=O)c1sc(NC(=O)CSc2nnnn2-c2ccc(C)cc2C)nc1C | u | 25µM* | 2% | >57
N#Cc1nc(COc2ccccc2)oc1NCCCn1ccnc1 | 11% | 9% | -4% | >57
O=C(Nc1ccc(N2CCCCC2)cc1)c1ccc(F)cc1 | -7% | 1% | 4µM* | x
SMILES | TSHR agonist | HEK293 cAMP ctrl | Luciferase inh | PK Bst
O=C(Cn1cnc2ccccc2c1=O)OCC(=O)c1ccc2c(c1)OCCO2 | x | -14% | -2% | >57
CC(C)CN(C(=O)COC(=O)CCN1C(=O)c2ccccc2C1=O)C1CCS(=O)(=O)C1 (stereo unspecified) | 0% | 10% | -14% | >57
CC(=O)c1n[nH]nc1NC(=O)c1ccccc1 | 4% | 15% | 0% | >57
Cc1cc(=O)[nH]c(SCCOc2ccc(OC(C)C)cc2)n1 | 23% | 2% | 16µM* | x
CCN(CC)c1ccc(NC(=O)c2ccc(Br)o2)cc1 | 0%[11.4 µM] | 2%[11.4 µM] | 10µM* | x
Cc1nc2cc(NC(=O)Nc3nccs3)ccc2n1C | -7% | -3% | 6.3µM* | 11*
COC(=O)[C@@]1(Cc2ccccc2)[C@H]2c3cc(C(=O)N(C)C)n(Cc4ccsc4Br)c3C[C@H]2CN1C(=O)c1ccccc1 | u | 3.2µM* | x | x
